Among all 48,000 compounds or so, about 13,000 (27%) showed an effect of 50% or more. This is one part of the list.
The compounds below were run on Wolbachia pipientis (assay: Anti-Wolbachia Cell-Based Screen). Details: 5 µM.
Assay type: functional
Parameters: scale not given: in the data most compounds retested in dose-response had high values

Point of comparison: `CNC(=O)[C@@H]1CN(C(=O)C2CCC2)C[C@H]1c1ccnc(N2CCCC2)n1.Cl`, “Percent Effect” value 84.63%. Against it:
- Cc1oc(NC(=O)C(C)N2CCN(C(C)(C)CO)CC2)c(C#N)c1C (stereo not drawn) — lower, -7.519%
- O=C(Cc1cccc(F)c1F)NS(=O)(=O)c1cncc(Cl)c1 — lower, -8.127%
- Cc1ccc(OC2(C(=O)O)CCN(C/C=C/c3ccco3)CC2)cn1 — lower, 1.431%
- CCN1CCN(c2ccc(CNC(=O)c3c(C)noc3C)cn2)CC1 — lower, 9.474%
- CN(Cc1ccc([S+](C)[O-])cc1)c1ccccn1 (stereo not drawn) — lower, -21.98%
- Cc1nc(C)n(CC(C)C(=O)N2CCC(NS(C)(=O)=O)CC2)n1 (stereo not drawn) — lower, -0.2261%
- CS(=O)(=O)Cc1ccc(CNc2ncc(C#N)cc2Cl)cc1 — lower, -4.102%
- CCN(C)C(=O)C1(c2ccc(F)cc2F)CCC1 — lower, -1.611%
- CC(=O)N1CCCC1c1cc(N2CCN(C3CCCC3)CC2)cc(C)n1 (stereo not drawn) — lower, 1.456%
- Cc1n[nH]c(C)c1C1CCCN1C(=O)NCC(=O)NC(C)(C)C (stereo not drawn) — lower, -8.161%
- O=C(Nc1cccc(N2CCN(CC3CC3)CC2)c1)N1CCCC1 — lower, 0.3876%
- CC(=O)N1CCCC1c1cc(N2CCN(CC(C)(C)C)CC2)cc(C)n1 (stereo not drawn) — higher, 123.3%
- CC(=O)N1CCCC1c1cc(N2CCN(CC3CC3)CC2)cc(C)n1 (stereo not drawn) — higher, 101%
- Cc1cccc(CNCc2c(C(C)C)nn(C)c2N2CCOCC2)n1 — lower, -7.798%
- NS(=O)(=O)CCNC(=O)c1nnn(-c2ccccc2)c1C1CC1 — lower, -6.368%
- COCCS(=O)(=O)NC(=O)c1nnn(-c2ccc(F)cc2)c1C1CC1 — lower, -1.625%
- Cc1ccc(-n2nnc(C(=O)NS(C)(=O)=O)c2C2CC2)cc1 — lower, -4.729%
- CC(C)NC(=O)c1nnn(-c2cccc(C(F)(F)F)c2)c1C1CC1 — lower, 8.497%
- CS(=O)(=O)NC(=O)c1nnn(-c2ccccc2)c1C1CC1 — higher, 97.89%
- CS(=O)(=O)NC(=O)c1nnn(-c2cccc(F)c2)c1C1CC1 — higher, 110.8%
- NC(=O)c1ccc(OCC(=O)NC2CCc3c(F)cccc32)cc1 (stereo not drawn) — lower, -9.741%
- CC(C)N(C)Cc1ccccc1CNc1ccc2nncn2n1 — lower, -2.79%
- Cc1cc(F)ccc1S(=O)(=O)N1C[C@@H](C)[C@@](C)(O)C1 — lower, 6.812%
- Cc1ccc(CC(=O)N2CCc3nnc(N(C)C)cc3C2)cn1 — lower, -3.136%
- CNC(=O)C1CCCN(c2nc(-c3ccco3)nc3c2CCNCC3)C1 (stereo not drawn) — lower, -9.477%
- CNC(=O)C1CCCN(C(=O)C2CCC2)C1 (stereo not drawn) — lower, -10.43%
- CNC(=O)[C@@H]1CN(C(=O)C(C)C)C[C@H]1c1ccnc(N2CCCC2)n1.Cl — higher, 109.4%
